# “And” between values parts separate entries of the source, which are not always exact repeats. Equal values may be shown once. Inconclusive results are not listed. Some of the results follow. A call without a number means that no potency is given here. The source made the active and inactive calls. Unless noted, calls follow the shape of the dose curve; as a rule, active = well fitted curve in the direction sought with a large enough effect; inconclusive = small, poorly fitted or top-dose-only effect, or another doubt; inactive = no such curve, though single readings can be large; an effect the other way counts as inactive or inconclusive.
# Columns and labels:
# [1] = biological target: Tyrosine-protein kinase Yes (Homo sapiens) (UniProt P07947); assay: qHTS for small molecule inhibitors of Yes1 kinase: Primary Screen (AID 686947); also: nearly all actives have a fitted effect of over 60% in size; also: potency is read from the fitted curve at half-maximal effect
# Sequence of Tyrosine-protein kinase Yes (Homo sapiens) (P07947 whole entry, looked up): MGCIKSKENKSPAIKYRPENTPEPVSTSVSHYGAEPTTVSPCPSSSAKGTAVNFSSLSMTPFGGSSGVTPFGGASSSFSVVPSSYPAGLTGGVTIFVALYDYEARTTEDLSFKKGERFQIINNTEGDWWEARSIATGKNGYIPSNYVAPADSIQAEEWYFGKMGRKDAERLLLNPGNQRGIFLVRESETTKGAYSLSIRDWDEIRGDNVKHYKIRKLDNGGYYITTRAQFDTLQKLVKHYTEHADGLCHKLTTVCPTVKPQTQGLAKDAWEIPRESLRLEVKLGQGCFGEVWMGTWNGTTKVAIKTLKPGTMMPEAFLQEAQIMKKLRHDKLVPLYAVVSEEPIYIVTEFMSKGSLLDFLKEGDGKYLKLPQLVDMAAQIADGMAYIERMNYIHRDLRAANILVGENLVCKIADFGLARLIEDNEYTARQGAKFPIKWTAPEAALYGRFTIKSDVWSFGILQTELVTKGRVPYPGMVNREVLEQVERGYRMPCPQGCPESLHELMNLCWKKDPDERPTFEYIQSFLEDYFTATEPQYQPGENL
# Outline: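 ADP-Glo luminescence reports ADP formed by 4 nM Yes1 phosphorylating poly(E4Y) (0.3 mg/mL) with 0.1 mM ATP for 60 min at room temperature, following 20 min compound preincubation; normalised between DMSO wells with and without enzyme.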
# [2] = qHTS for small molecule inhibitors of Yes1 kinase: Counter Assay (AID 686950);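 also: no kinase present so only ADP-Glo detection of a fixed ADP amount is tested; luminescence from ADP-Glo reporting ADP in a fixed ATP and ADP mixture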
# Outline: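 No kinase present; 0.08 mM ATP + 0.02 mM ADP in 50 mM Tris pH 7.5, 10 mM MgCl2, 150 mM NaCl, 1 mM DTT; 20 min compound preincubation, 60 min RT, ADP-Glo luminescence, normalized to ATP/ADP (max) and ATP-only (min).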
# [3] = qHTS for Inhibitors of WRN Helicase: Thiazole Orange DNA Binding Counterscreen (AID 720499);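 also: drop in dye fluorescence marks compound binding to DNA; nearly all actives have a fitted effect of over 60% in size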
# Outline: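 Here, compounds that displace thiazole orange (100 nM) from unlabeled DNA (50 nM) lower fluorescence, read at excitation 480 nm and emission 530 nm after a 15 min room-temperature incubation.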
# [4] = qHTS profiling for inhibitors of Plasmodium falciparum (3D7) proliferation (AID 743322);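 also: infected erythrocytes exposed to compound for 72 h before lysis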; details: P. falciparum 3D7 proliferation; at 28.7 µM (top of the series)
# Outline: (§1)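 Parasite DNA was quantified by SYBR Green I fluorescence (ex 485, em 535 nm) after overnight lysis in saponin/Triton buffer at room temperature. Cultures at 0.3% parasitemia and 2.5% hematocrit were first exposed to compound for 72 h at 37 C; signals were normalised to artemisinin (0.29 uM) and vehicle wells.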
# [5] = qHTS profiling for inhibitors of Plasmodium falciparum (DD2) proliferation (AID 743323; call rule not given here); details: lower = more inhibition; at 28.7 µM (top of the series)
# Outline: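 SYBR Green fluorescence (ex 485, em 535 nm) of lysed cultures gives parasite DNA content; wells normalized to artemisinin (0.29 uM) and DMSO controls. Infected red cells: 0.3% parasitemia, 2.5% hematocrit, 72 h, 37 C.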
# [6] = qHTS profiling for inhibitors of Plasmodium falciparum (HB3) proliferation (AID 743324); details: Plasmodium falciparum HB3 blood-stage proliferation; at 28.7 µM (top of the series)
# Outline: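 SYBR Green fluorescence (485 ex/535 em) of lysed cultures, incubated overnight at room temperature in the dark, quantifies parasite DNA. Infected erythrocytes at 0.3% parasitemia and 2.5% hematocrit were exposed 72 h; values normalized to DMSO and 0.29 uM artemisinin controls.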
# [7] = qHTS profiling of the MIPE4 collection as inhibitors of Plasmodium falciparum (3D7) proliferation (AID 743344; call rule not given here); details: P. falciparum 3D7 in erythrocytes, SYBR Green DNA fluorescence, 72 h; at 28.5 µM (top of the series)
# Outline: as §1
# [8] = qHTS profiling of the MIPE4 collection as inhibitors of Plasmodium falciparum (DD2) proliferation (AID 743345; call rule not given here); details: P. falciparum Dd2 in erythrocytes, SYBR Green DNA, 72 h; at 28.5 µM (top of the series)
# Outline: as §1
# [9] = qHTS profiling of the MIPE4 collection as inhibitors of Plasmodium falciparum (DD2) proliferation (Rep 2) (AID 743346; call rule not given here); details: P. falciparum Dd2 in erythrocytes, SYBR Green DNA, 72 h; at 28.5 µM (top of the series)
# Outline: as §1
smiles,measurement,setting,value
COc1cc(Nc2ncc3c(C)nc(-c4cccc(Oc5ccccc5)c4)n3n2)cc(OC)c1OC,Potency,[1],5.19 µM (active)
same,outcome,[2],inactive
NS(=O)(=O)c1cccc(-c2ccc3c(NC(=O)C4CC4)n[nH]c3c2)c1,Potency,[1],4.12 µM (active)
same,outcome,[2],inactive
N#Cc1c(NC(=O)c2ccc(F)cc2)sc2c1CCCC2,Potency,[1],inactive
same,outcome,[2],inactive
Fc1cccc(COc2ccc(Nc3ncncc3C#Cc3ccccc3)cc2Cl)c1,Potency,[1],inactive
same,outcome,[2],inactive
COC(=O)Nc1nc2ccc(Oc3ccc(NC(=O)Nc4cccc(C(=O)O)c4)cc3)cc2[nH]1,Potency,[1],inactive
same,outcome,[2],inactive
Cc1ccc(-c2cc3c(NC(=O)C4CC4)ncnc3o2)cc1,Potency,[1],0.733 µM (active)
same,outcome,[2],inactive
NC(=O)c1ccc(Oc2nccc(-c3c(-c4ccc(F)cc4)ncn3C3CCNCC3)n2)cc1,Potency,[1],11.6 µM (active)
same,outcome,[2],inactive
CNC(=O)c1sc(-n2cnc3cc(OC)c(OC)cc32)cc1OCc1ccccc1C(F)(F)F,Potency,[1],18.4 µM (active)
same,outcome,[2],inactive
CCn1c(-c2nonc2N)nc2cnc(Oc3cccc(NC(=O)c4ccc(N(C)C)cc4)c3)cc21,Potency,[1],inactive
same,outcome,[2],inactive
Fc1ccc(-c2nn3ncccc3c2-c2ccnc(Nc3ccc4c(c3)OCCO4)n2)cc1,Potency,[1],0.0654 µM (active)
same,outcome,[2],inactive
COc1ccc(-c2cc3c(N)ncnc3o2)cc1,Potency,[1],6.54 µM (active)
same,outcome,[2],inactive
COc1ccccc1Nc1ncc(-c2ccccc2)o1,Potency,[1],9.23 µM (active)
same,outcome,[2],inactive
CCn1c(-c2nonc2N)nc2cncc(C(=O)N3CCNCC3)c21,Potency,[1],1.46 µM (active)
same,outcome,[2],inactive
COc1cc2c(cc1Nc1nc(Nc3cccc(F)c3C(N)=O)c3cc[nH]c3n1)N(C(=O)CN1CCN(C(C)C)CC1)CC2,Potency,[1],inactive
same,outcome,[2],inactive
CN1CCC(C(=O)Nc2n[nH]c3nc(-c4ccc(O)cc4)c(Br)cc23)CC1,Potency,[1],36.8 µM (active) and 23.2 µM (active)
same,outcome,[2],inactive
O=C(Nc1n[nH]c2nc(-c3ccco3)c(Br)cc12)C1CC1,Potency,[1],8.23 µM (active)
same,outcome,[2],inactive
COc1cc2ncn(-c3cc(OC(C)c4ccccc4Cl)c(C(N)=O)s3)c2cc1OC (stereo not given),Potency,[1],2.92 µM (active) and 733 nM (active)
same,outcome,[2],inactive
N#Cc1c(NC(=O)CN2CCOCC2)sc2c1CCCC2,Potency,[1],inactive
same,outcome,[2],inactive
COc1ccc(Nc2ncc(-c3ccccc3)o2)cc1OC,Potency,[1],1.16 µM (active)
same,outcome,[2],inactive
Cc1ccc(C(=O)NC2CC2)cc1-c1ccc2[nH]ncc2c1,Potency,[1],inactive
same,outcome,[2],inactive
Nc1nc(-c2cccc(Cl)c2)c(-c2ccc3ncccc3n2)s1,Potency,[1],1.16 µM (active)
same,outcome,[2],inactive
CCn1c(-c2nonc2N)nc2c(C#CCN)ncc(OCCCN)c21,Potency,[1],inactive
same,outcome,[2],inactive
Cc1nn(C)c2cc(N(C)c3ccnc(Nc4cccc(S(N)(=O)=O)c4)n3)ccc12,Potency,[1],1.16 µM (active)
same,outcome,[2],inactive
CN(C)c1cc2c(Nc3ccc4nc(Cc5ccccc5)[nH]c4c3)ncnc2cn1,Potency,[1],0.412 µM (active)
same,outcome,[2],inactive
COc1ccc(-c2ccc3c(NC(=O)C4CC4)n[nH]c3n2)cc1,Potency,[1],6.54 µM (active)
same,outcome,[2],inactive
CCN1CCC(CC(=O)Nc2n[nH]c3nc(-c4cccs4)c(Br)cc23)CC1,Potency,[1],26 µM (active)
same,outcome,[2],inactive
CC1=C(C(=O)Nc2ccc3[nH]ncc3c2)C(c2ccc(F)cc2)NC(=O)N1 (stereo not given),Potency,[1],26 µM (active)
same,outcome,[2],inactive
COc1cc2c(cc1Nc1nc(Nc3ccsc3C(N)=O)c3cc[nH]c3n1)N(C(=O)CN(C)C)CCC2,Potency,[1],inactive
same,outcome,[2],inactive
Cc1ccc2c(-c3ccnc(Nc4cccc(C(F)(F)F)c4)n3)c(-c3ccccc3)nn2n1,Potency,[1],0.146 µM (active)
same,outcome,[2],inactive
CN1CCN(CCCNc2nc3ccc(Oc4ccc(NC(=O)Nc5cc(C(F)(F)F)ccc5F)cc4)cc3[nH]2)CC1,Potency,[1],inactive
same,outcome,[2],inactive
COc1cc(Nc2ncc(-c3ccccc3)o2)cc(OC)c1OC,Potency,[1],0.328 µM (active)
same,outcome,[2],inactive
O=C(Nc1ccccc1)c1nnsc1S(=O)(=O)c1ccc(Cl)cc1,Potency,[3],inactive
CC1=NN(c2ccc(Cl)c(C(=O)O)c2)C(=O)/C1=C/c1ccc(-c2ccccc2[N+](=O)[O-])o1,Potency,[3],inactive
C[C@H]1Cc2c([nH]c3cc(Cl)c(F)cc23)[C@@]2(N1)C(=O)Nc1ccc(Cl)cc12,remaining parasite growth % (stronger effect = lower value),[4],-1.02%
same,"activity, percent of control",[5],-0.226%
same,"remaining proliferation (% of control), lower = more inhibition",[6],0.369%
same,"parasite growth, % of DMSO control",[7],5.02%
same,"parasite growth remaining, % of DMSO control (lower = more inhibition)",[8],6.27%
same,"parasite growth, % of control (lower = inhibition)",[9],33.6%
CO[C@H]1C=CO[C@@]2(C)Oc3c(C)c(O)c4c(O)c(c(C=NN5CCN(C)CC5)c(O)c4c3C2=O)NC(=O)C(C)=CC=CC(C)[C@H](O)[C@@H](C)[C@@H](O)[C@@H](C)[C@@H](OC(C)=O)[C@H]1C (stereo not given in full),"parasite growth, % of DMSO control",[7],4.07%
same,"parasite growth remaining, % of DMSO control (lower = more inhibition)",[8],6.12%
same,"parasite growth, % of control (lower = inhibition)",[9],8.95%
CN[C@@H]1[C@@H](O[C@H]2[C@H](O[C@H]3[C@H](O)[C@@H](O)[C@H](N=C(N)N)[C@@H](O)[C@H]3N=C(N)N)O[C@@H](C)[C@]2(O)C=O)O[C@@H](CO)[C@H](O)[C@H]1O,"parasite growth, % of DMSO control",[7],93.9%
same,"parasite growth remaining, % of DMSO control (lower = more inhibition)",[8],105%
same,"parasite growth, % of control (lower = inhibition)",[9],118%
COC1=C2C[C@H](C)C[C@H](OC)[C@@H](O)[C@@H](C)C=C(C)[C@H](OC(N)=O)[C@@H](OC)C=CC=C(C)C(=O)NC(=CC1=O)C2=O,"parasite growth, % of DMSO control",[7],5.44%
same,"parasite growth remaining, % of DMSO control (lower = more inhibition)",[8],7.35%
same,"parasite growth, % of control (lower = inhibition)",[9],6.42%
Cc1nc2c(C#N)cccc2n1-c1ccc(C(=O)NC2CC2)s1,remaining parasite growth % (stronger effect = lower value),[4],0.492%
same,"activity, percent of control",[5],1.69%
same,"remaining proliferation (% of control), lower = more inhibition",[6],1.16%
same,"parasite growth, % of DMSO control",[7],6.59%
same,"parasite growth remaining, % of DMSO control (lower = more inhibition)",[8],9.03%
same,"parasite growth, % of control (lower = inhibition)",[9],10.3%

# — PubChem BioAssay (NCATS)
